Active and inactive are the calls of the source. Rule as the data show it, unless noted: active = inhibition above about 42%; inactive = the rest.

Assay [1] in a line: StAR promoter reporter inhibitors, counter-screen for LRH-1 inverse agonist project, cell-based, luminescence, high throughput (AID 651611; in the data active = inhibition above about 28%). Particulars: StAR promoter luciferase reporter counterscreen, at 3.6 µM, hits give high values.
For assay [2], the target named is Nuclear receptor subfamily 5 group A member 2 (Homo sapiens) (UniProt O00482). The experiment in a line: NR5A2 activity suppression in reporter cells – cell-based, luminescence, confirmation (AID 651613).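 Also: HEK293T cells co-transfected with LRH-1 and StAR promoter luciferase reporter; 0% = vehicle wells and 100% = parental cells lacking receptor.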 Particulars: cell-based LRH-1 luciferase reporter, inverse agonism; at 3.6 µM; hits give high values.
The target of assay [3] is Steroidogenic factor 1 (Homo sapiens) (UniProt Q13285). Briefly: inverse agonism at SF1 nuclear receptor – cell-based, luminescence, high throughput, counter-screen for LRH-1 inverse agonist project (AID 651614; in the data active = inhibition above about 44%;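 also: cells cotransfected with StAR promoter reporter and SF1 expression vector; 0% = vehicle on cells with receptor and 100% = vehicle on cells lacking receptor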). The note with it: cell-based SF1 luciferase reporter, at 3.6 µM, hits give high values.
A short description of assay [4]: compounds suppressing VP16-driven luciferase signal – cell-based, luminescence, high throughput, counter-screen for LRH-1 inverse agonist project (AID 651615; in the data active = inhibition above about 33%). Particulars: Gal4-VP16 luciferase reporter cells, at 3.6 µM, hits give high values.

Nuclear receptor subfamily 5 group A member 2 (Homo sapiens), sequence (O00482 whole entry, looked up): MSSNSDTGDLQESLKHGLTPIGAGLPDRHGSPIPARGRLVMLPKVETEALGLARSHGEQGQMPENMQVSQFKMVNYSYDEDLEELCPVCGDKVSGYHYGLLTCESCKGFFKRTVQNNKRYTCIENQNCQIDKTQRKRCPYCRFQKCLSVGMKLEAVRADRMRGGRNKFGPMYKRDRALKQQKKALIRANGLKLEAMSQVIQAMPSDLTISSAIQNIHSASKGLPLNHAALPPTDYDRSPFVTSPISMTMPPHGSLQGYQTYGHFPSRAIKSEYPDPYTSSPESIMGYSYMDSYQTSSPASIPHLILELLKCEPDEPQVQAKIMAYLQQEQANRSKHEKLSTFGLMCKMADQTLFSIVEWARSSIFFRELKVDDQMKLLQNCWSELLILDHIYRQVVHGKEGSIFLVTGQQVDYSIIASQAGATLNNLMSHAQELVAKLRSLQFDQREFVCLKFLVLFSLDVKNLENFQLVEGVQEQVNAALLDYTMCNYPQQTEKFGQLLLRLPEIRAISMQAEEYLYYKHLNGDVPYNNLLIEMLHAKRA
Steroidogenic factor 1 (Homo sapiens), sequence (Q13285 whole entry, looked up, the tested form may be a part): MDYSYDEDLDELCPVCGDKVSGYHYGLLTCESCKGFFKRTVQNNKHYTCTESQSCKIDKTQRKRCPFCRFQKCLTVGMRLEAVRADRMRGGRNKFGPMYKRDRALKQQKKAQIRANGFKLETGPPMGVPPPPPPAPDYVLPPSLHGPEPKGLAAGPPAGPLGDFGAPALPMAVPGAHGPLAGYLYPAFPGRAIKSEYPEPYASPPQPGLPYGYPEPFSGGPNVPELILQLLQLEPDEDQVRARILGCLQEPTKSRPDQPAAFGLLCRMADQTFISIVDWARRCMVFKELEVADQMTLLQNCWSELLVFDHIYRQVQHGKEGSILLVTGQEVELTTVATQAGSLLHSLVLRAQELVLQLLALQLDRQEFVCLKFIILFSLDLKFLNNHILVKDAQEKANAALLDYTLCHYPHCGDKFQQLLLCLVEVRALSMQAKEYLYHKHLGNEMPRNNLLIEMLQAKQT

Consider `COc1ccc(-c2c(-c3ccccc3)c(C(=O)C(=O)NCCCN(C)C)n3ccc4cc(OC)c(OC)cc4c23)cc1OC`, for which the inhibition in assay [1] was 20.4% (inactive); in assay [2], 40.9% (inactive); in assay [3], 32.1% (inactive); in assay [4] it was 2.99% (inactive).
For the molecule `O=C(Cc1ccc(S(=O)(=O)N2CCCC2)s1)Nc1cccc([N+](=O)[O-])c1`, the inhibition in assay [1] was 7.13% (inactive); in assay [2] it was 51.3% (active); in assay [3] it was 46.5% (active); in assay [4] it was 1.81% (inactive).
Regarding `CCCOc1ccc(Cn2cnc3ccccc32)cc1`, the inhibition in assay [1] is 5.08% (inactive); in assay [2] it was 54.6% (active); in assay [3] it was 52.4% (active); in assay [4], 27.3% (inactive).
On to `NC(=O)C1CCN(C(=O)COc2ccc3c4c(c(=O)oc3c2)CCCC4)CC1`, for which the inhibition in assay [1] is 12.7% (inactive); in assay [2], 59.3% (active); in assay [3], 50.3% (active); in assay [4], -6.57% (inactive).
For `Cc1ccc[n+](CC(=O)Nc2ccc(Cl)c([N+](=O)[O-])c2)c1`, in that order: 9.69% (inactive), 47% (active), 39.2% (inactive) and 13.9% (inactive).
For `O=C(C(Cl)c1ccccc1)N1CCCC1` (configuration not stated), in that order: 7.29% (inactive), 51.5% (active), 44.9% (active) and -16.8% (inactive).
For `O=C(Nc1ccccc1)c1oc2ccccc2c1NC(=O)C1CC1`, in that order: 3.25% (inactive), 52.8% (active), 50.5% (active) and 1.67% (inactive).
`COCCNc1ncnc2c1ncn2[C@H]1CN(CCc2ccccc2)C[C@@H](CO)O1`: the inhibition in assay [1] is 9.96% (inactive); in assay [2] it was 28.4% (inactive); in assay [3], 24.9% (inactive); in assay [4] it was 3.57% (inactive).
As for `CCOc1ccc(CCNC(=O)COC(=O)c2cccnc2OCC)cc1OCC`, the inhibition in assay [1] is 2.1% (inactive); in assay [2], 53.3% (active); in assay [3] it was 48.7% (active); in assay [4], 0.35% (inactive).
For `O=C(Nc1ccc(S(=O)(=O)N2CCOCC2)cc1)c1ccc([N+](=O)[O-])o1`, in that order: 17.6% (inactive), 57.5% (active), 65.2% (active) and -5.86% (inactive).
For `Cc1cc(/C=N/n2cnnc2)c(C)n1-c1ccc(OCc2ccc(Cl)cc2)cc1`, in that order: -11% (inactive), 27.8% (inactive), 48.3% (active) and 31.2% (active).
For `COc1cc(/C=N/Nc2snc(SC)c2C#N)ccc1O`, in that order: 13.1% (inactive), 28.3% (inactive), 44.1% (active) and -90.8% (inactive).
Consider `Cc1ccc(-n2nc(C)c(NC(=O)CCl)c2C)cc1C`, for which the inhibition was 57.9% (active) in assay [1], 66.8% (active) in assay [2], 66.8% (active) in assay [3] and -60.3% (inactive) in assay [4].
For `CCOc1ccc(NC(=O)CSc2nc3c(c(=O)n2-c2ccccc2OC)SCC3)cc1`, the inhibition in assay [1] was 8.34% (inactive); in assay [2], 63.1% (active); in assay [3], 58.7% (active); in assay [4] it was -10.6% (inactive).
For the molecule `Cc1cccc(NC(=O)c2ccc([N+](=O)[O-])o2)c1C`, the inhibition in assay [1] was 24.6% (inactive); in assay [2], 64.2% (active); in assay [3] it was 60.4% (active); in assay [4], -8.95% (inactive).
For `CC(=O)N1CCc2c(sc(NC(=O)Cc3ccccc3)c2C#N)C1`, in that order: 18.4% (inactive), 64% (active), 57.4% (active) and -30.8% (inactive).
`O=C(NCc1ccc2c(c1)OCO2)c1cc([N+](=O)[O-])ccc1N1CCCCC1`: the inhibition is 44.1% (active) in assay [1], 36.2% (inactive) in assay [2], 47.6% (active) in assay [3] and 30.3% (inactive) in assay [4].
For `CCOC(=O)c1ccc(Nc2nc(-c3cccnc3)nc3ccccc23)cc1`, in that order: 44.5% (active), 49.6% (active), 41.1% (inactive) and 11.4% (inactive).
Take `O=C1CCc2cc(OCCCCc3nnnn3C3CCCCC3)ccc2N1`: the inhibition in assay [1] was 12.9% (inactive); in assay [2], 54% (active); in assay [3] it was 49.8% (active); in assay [4], 9.24% (inactive).
For `COc1cc(C(=O)NN=Cc2ccc(N(C)C)cc2)cc(OC)c1OC`, in that order: 37.3% (active), 37.8% (inactive), 51.1% (active) and 22.3% (inactive).
For `Cc1ccc(CNC(=O)COc2ccc(C(=O)c3ccc(F)cc3)cc2)cc1`, in that order: 17.6% (inactive), 51% (active), 35.8% (inactive) and -11.9% (inactive).
In the case of `COc1ccccc1N1CCN(C(=O)CSc2nc3ccccc3o2)CC1`, the inhibition was -10.2% (inactive) in assay [1], 30.2% (inactive) in assay [2], 35.1% (inactive) in assay [3] and -19.8% (inactive) in assay [4].
For `CN(C)c1nnnn1-c1cccc(Oc2ncc(C(F)(F)F)cc2Cl)c1`, in that order: 8.18% (inactive), 38.6% (inactive), 38.3% (inactive) and -5.85% (inactive).
For `COC(=O)c1ccc(NC(=O)CSc2ccc(-c3ccccn3)nn2)cc1`, in that order: -13.3% (inactive), 52.9% (active), 41.7% (inactive) and -18% (inactive).
For `O=C(c1ccc([N+](=O)[O-])o1)N1CCN(c2nc3c(Cl)cccc3s2)CC1`, in that order: 10.8% (inactive), 64.6% (active), 61.3% (active) and 3.24% (inactive).
As for `O=C(COC(=O)c1ccccc1O)Nc1ccc(N2CCOCC2)cc1`, the inhibition was 0.71% (inactive) in assay [1], 59.3% (active) in assay [2], 60.4% (active) in assay [3] and -1.07% (inactive) in assay [4].
For `Cc1ccc(C)c(NC(=O)CSc2nnc(-c3ccccc3)n2N)c1`, in that order: -26.9% (inactive), 53% (active), 44.7% (active) and -20.5% (inactive).
Turning to `C/C=C/c1ccc(OCCOc2ccc(C=O)cc2OC)c(OC)c1`, the inhibition was 11.4% (inactive) in assay [1], 44.7% (active) in assay [2], 35.4% (inactive) in assay [3] and 2.21% (inactive) in assay [4].
As to `CCc1cccc2sc(N3CCN(C(=O)c4ccc([N+](=O)[O-])o4)CC3)nc12`, the inhibition is 3.02% (inactive) in assay [1], 57.7% (active) in assay [2], 52.5% (active) in assay [3] and 17.4% (inactive) in assay [4].
In the case of `Cc1onc(-c2ccccc2Cl)c1C(=O)O/N=C(\N)c1ccc([N+](=O)[O-])o1`, the inhibition in assay [1] was 10.8% (inactive); in assay [2], 66.3% (active); in assay [3], 62.5% (active); in assay [4] it was -5.99% (inactive).
For `COc1ccc(CCNC(=O)CSc2nc3[nH]c(=O)cc(O)c3s2)cc1`, the inhibition was 17.6% (inactive) in assay [1], 60.7% (active) in assay [2], 51.7% (active) in assay [3] and -3.78% (inactive) in assay [4].
For `O=C(Nc1c(F)cccc1F)c1cnc(N2CCN(c3ccccn3)CC2)c2ccccc12`, in that order: 41.4% (active), 41% (inactive), 35.2% (inactive) and 17.4% (inactive).
For `CC(=O)NC(Cc1c[nH]c2ccccc12)C(=O)OCC(=O)Nc1ccc2c(c1)OCO2` (configuration not stated), in that order: 12.4% (inactive), 56.8% (active), 56.7% (active) and -12.7% (inactive).
For `Cc1cc2oc(=O)cc(-c3ccccc3)c2c(C)c1-c1ccc(CO)cc1`, in that order: 10.8% (inactive), 71.5% (active), 63.6% (active) and 16.8% (inactive).
On to `Cc1ccc(NC(=O)CN2C(=O)NC(C)(CC(C)C)C2=O)c(Br)c1` (configuration not stated), for which the inhibition in assay [1] is 15.9% (inactive); in assay [2], 55.1% (active); in assay [3], 61.6% (active); in assay [4], -6.87% (inactive).
In the case of `CCC(C)(C)n1nnnc1CN1CCC(O)(c2cccc(C(F)(F)F)c2)CC1`, the inhibition in assay [1] was 8.87% (inactive); in assay [2], 41.6% (active); in assay [3] it was 57.2% (active); in assay [4] it was -2.12% (inactive).
For `Cc1ccsc1CNc1ncnc2ccc(-c3c(C)noc3C)cc12`, in that order: 54.5% (active), 37.9% (inactive), 28.7% (inactive) and -142% (inactive).
For `CC(=O)c1ccc2c(c1)C1C=CCC1C(c1cc3c(cc1Br)OCO3)N2` (configuration not stated), the inhibition in assay [1] was 45.6% (active); in assay [2], 50.3% (active); in assay [3] it was 46.1% (active); in assay [4] it was 16.9% (inactive).
For `CCOc1ccc(NC(=O)CSc2nc3ccccc3c(=O)n2CCCC(=O)NCC2CCCO2)cc1` (configuration not stated), in that order: 1.46% (inactive), 41.9% (active), 40.1% (inactive) and -6.22% (inactive).
For `COc1ccc(Nc2nc(Nc3ccc(OC)cc3)nc(SC3=NCCS3)n2)cc1`, in that order: 19.6% (inactive), 53.3% (active), 53.4% (active) and 4.27% (inactive).
For `COc1cc(NC(=O)Cn2ccsc2=N)c(C)cc1[N+](=O)[O-]`, in that order: 11.8% (inactive), 49.5% (active), 58% (active) and -0.82% (inactive).
Take `CCN1C(=O)c2cccc3c(NC(=O)c4cccc(N5C(=O)CCC5=O)c4)ccc1c23`: the inhibition in assay [1] is 21.9% (inactive); in assay [2], 51.3% (active); in assay [3] it was 50.1% (active); in assay [4], -48.1% (inactive).
For `Cc1no[n+]([O-])c1COc1ccccc1/C=N/n1nnnc1N`, in that order: 7.3% (inactive), 48.8% (active), 43% (active) and -13.9% (inactive).
